Results on 48 molecules are retold here after PubChem BioAssay AID2685 (National Center for Advancing Translational Sciences (NCATS), 2010).

Hit rate of the full screen: of about 320,000 compounds, about 2,100 (0.66%) were called active. Not shown: some 53% with an inconclusive outcome. Calls follow the shape of the dose curve; as a rule, active = well fitted inhibition curve with a large enough effect in the signal ratio, with a control signal flat (not every such curve was filed as active); inconclusive = small, poorly fitted or top-dose-only effect, or effect the other way, or a change in a side signal; inactive = flat fitted curve, though single readings scatter; the % refers to the signal ratio. Shown is part of a subset that was picked to be rich in actives.
Potency is read from the fitted curve at half-maximal effect.

The assay is described as follows: qHTS Assay for Lipid Storage Modulators in Drosophila S3 Cells.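 As to cell number change: cells counted by Cell Tracker Red CMTPX staining in the red channel.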 As to lipid storage change, negative = inhibition: % is scaled to controls: 0 for no effect and ±100 for the full control effect. Particulars: BODIPY lipid droplet fluorescence, 18-24 h, cells fed with added oleic acid; cell number change: measured here: cell count max response; series mostly up to 46.1 µM; lipid storage change, negative = inhibition: at the top concentration. The method, boiled down: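 Drosophila S3 cells loaded with oleic acid (400 uM, as added) and compounds at several concentrations; lipid droplets imaged by 488-nm laser-scanning cytometry, 500–530 nm intensity and object ratio to cell channel. Percent activity normalized to 20 uM Triacsin C.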
Turning to `CCOC(=O)C(NC(=O)CC)(Nc1ccccc1)C(F)(F)F` (configuration not stated), the “lipid storage change, negative = inhibition” value is -8.39% (inactive) and the cell number change was determined as -9.13%.
Turning to `COCCn1c(SCC(=O)Nc2cc(C)cc(C)c2)nc2ccccc2c1=O`, the Potency is 2.06 µM (active) and the cell number change is -20.8%.
With `O=C(NC1CCSC1=O)c1ccc(Cl)cc1` (configuration not stated), the “lipid storage change, negative = inhibition” value was -0.574% (inactive) and the cell number change was 12%.
Regarding `COc1ccc(CC(NC(C)=O)C(=O)NC2CCN(C(=O)c3cccc(Cl)c3)CC2)cc1OC` (configuration not stated), the “lipid storage change, negative = inhibition” value is -3.02% (inactive) and the cell number change was -1.21%.
In the case of `CC(C)=CCN1CCN(Cc2cnc(-c3ccccc3)s2)CC1CCO` (configuration not stated), the “lipid storage change, negative = inhibition” value is -2.06% (inactive) and the cell number change amounted to -2.03%.
On the same counts, the results for `O=C(c1cccc(C(=O)N2CCN(c3ccccc3)CC2)c1)N1CCN(c2ccccc2)CC1` are 12.8% (inactive) and -3.1%.
Regarding `O=C(O)c1cccc(Nc2c([N+](=O)[O-])c(=O)oc3ccccc23)c1`, the “lipid storage change, negative = inhibition” value is 8.97% (inactive) and the cell number change was 3.37%.
Take `C=CC(C)N1C(=O)S/C(=C\c2ccc(N3CCOCC3)cc2C)C1=O` (configuration not stated): the Potency was 4.11 µM (active).
In the case of `Cc1ccc(NC(=O)CN2C(=O)CSC2=O)cc1`, the “lipid storage change, negative = inhibition” value was 3.2% (inactive) and the cell number change was -1.37%.
Take `COCCCn1c(C(=O)NCCN2CCOCC2)cc2c(=O)n3ccccc3nc21`: the Potency is 1.84 µM (active) and the cell number change was 5.41%.
Regarding `CCOC(=O)N1CCN(C(=O)CSCC(=O)Nc2nc(-c3ccccc3)cs2)CC1`, the “lipid storage change, negative = inhibition” value is -4.18% (inactive) and the cell number change was -8.7%.
With `CCN(CC)S(=O)(=O)c1cc(C(=O)Nc2cc(C)on2)c(Cl)cc1Cl`, the “lipid storage change, negative = inhibition” value is -12% (inactive) and the cell number change stood at -16.4%.
`COc1cccc(/C(O)=C2/C(=O)C(=O)N(CCN(C)C)C2c2ccc(Br)cc2)c1` (configuration not stated): the Potency was 2.31 µM (active) and the cell number change is 3.06%.
For the molecule `CC(C)=C1C2CCC1C(C(=O)NCc1ccccc1)C2C(=O)O` (configuration not stated), the Potency is 25.9 µM (active) and the cell number change is -4.67%.
With `O=C(COC(=O)c1cccs1)Nc1ccccc1C(F)(F)F`, the “lipid storage change, negative = inhibition” value was -1.51% (inactive) and the cell number change came out at -6.32%.
Take `Cc1ccccc1-n1ncc2c1CC(C)(C)CC2NC(=O)CSc1ccncc1` (configuration not stated): the Potency is 0.461 µM (active) and the cell number change was -2.05%.
In the case of `O=C(Oc1ccc(=O)n(-c2ccccc2)n1)c1cccc(Cl)c1`, the “lipid storage change, negative = inhibition” value is -13.7% (inactive) and the cell number change was -1.38%.
Turning to `Cc1ccc(/C=N/NC(=O)c2ccco2)s1`, the “lipid storage change, negative = inhibition” value is 17.2% (inactive) and the cell number change amounted to -9.87%.
Regarding `Cc1ccc(NC(=O)CC2Oc3ccc(C)cc3NC2=O)c(C)c1` (configuration not stated), the “lipid storage change, negative = inhibition” value was -7.11% (inactive) and the cell number change worked out at 7.72%.
For `Cn1nccc1C(=O)NC1CC(C)(C)Cc2c1cnn2-c1ccc(F)cc1` (configuration not stated), the outcome was inactive.
For the molecule `CSc1ccc(NC(=O)N2CCN(c3nc4ccccc4s3)CC2)cc1`, the call was inactive.
For `CCOc1ncccc1C(=O)OCC(=O)N1CC(=O)Nc2ccccc21`, the molecule was called inactive.
As for `Cc1ccc(S(=O)(=O)N2CCN(C(=O)CN3CCCSc4ccccc43)CC2)cc1`, the “lipid storage change, negative = inhibition” value was 14.9% (inactive) and the cell number change was 6.28%.
Consider `COc1ccc(N2CCN(C(=O)CSc3nnc(C)c(=O)[nH]3)CC2)cc1`, for which the Potency was 29.1 µM (active) and the cell number change came out at 2.46%.
Regarding `CCCOc1ccc(/C=C/C(=O)N2CCN(c3ccccn3)CC2)cc1`, the “lipid storage change, negative = inhibition” value is 19.3% (inactive) and the cell number change is -20.8%.
As for `O=S(=O)(c1ccccc1)n1ccc2ccccc21`, the molecule was called inactive and the cell number change amounted to -15.8%.
On to `COc1ccccc1CCC(=O)OC(C)C(=O)Nc1c(C)n(C)n(-c2ccccc2)c1=O` (configuration not stated), for which the result was inactive.
Turning to `CC(=O)NNC(=O)c1[nH]c2ccc(Cl)cc2c1-c1ccccc1`, the “lipid storage change, negative = inhibition” value is 24.7% (inactive) and the cell number change was 19.7%.
With `O=C(NCc1ccco1)C(c1ccc(F)cc1)N(CC1CCCO1)C(=O)Cn1nnc2ccccc21` (configuration not stated), the molecule was classed as inactive and the cell number change worked out at -18.6%.
For the molecule `CN1CCN(Cc2nc(N)nc(Nc3ccc4c(c3)OCCO4)n2)CC1`, the result was inactive and the cell number change turned out to be -0.153%.
In the case of `CN(C(=O)c1cccc(NC(=O)c2ccco2)c1)c1ccccc1`, the outcome was inactive and the cell number change was 8.03%.
For `CC(NC(=O)c1cccc(N(C)C)c1)c1ccc(-n2ccnc2)cc1` (configuration not stated), the molecule was classed as inactive.
Consider `Cc1cc(C)c(Cc2c(C)nc3c(C(=O)NCc4ccco4)cnn3c2C)c(C)c1`, for which the Potency was 6.51 µM (active).
Regarding `CCOC(=O)CSc1nc(Cc2ccccc2)nc2ccccc12`, the “lipid storage change, negative = inhibition” value was 0.223% (inactive).
As to `Clc1nnc(N2CCCCC2)c2ccccc12`, the “lipid storage change, negative = inhibition” value was -14% (inactive).
As for `O=C(CSC1=NS(=O)(=O)c2cc(Cl)ccc2N1)Nc1ccccc1F`, the “lipid storage change, negative = inhibition” value is 1.27% (inactive) and the cell number change was 0.0379%.
On the same counts, the results for `Cc1ccc(-c2ccc(/C=N/n3cnnc3)o2)cc1` are 5.91% (inactive) and 8.97%.
On to `CC(=O)Nc1ccc(S(=O)(=O)NC2=C(N3CCN(c4ccc(F)cc4)CC3)C(=O)c3ccccc3C2=O)cc1`, for which the call was inactive and the cell number change was 3.49%.
As to `CC(=O)Nc1ccc(S(=O)(=O)Nc2nc3ccccc3s2)cc1`, the Potency is 23.1 µM (active) and the cell number change was -10.9%.
For the molecule `CC(=O)NCC(=O)N(Cc1ccco1)C1(C(=O)NC2CCCC2)CCCCC1`, the outcome was inactive and the cell number change was 17.4%.
For `CCN(c1ccccc1)S(=O)(=O)c1c[nH]c2ccc([N+](=O)[O-])cc12`, the Potency was 5.8 µM (active) and the cell number change was -8.56%.
On to `CCOc1cc(/C=N/NC(=O)c2ccccn2)ccc1OC(=O)c1ccc(F)cc1`, for which the outcome was inactive and the cell number change was 5.41%.
As for `O=C1C(=O)c2ccccc2C([O-])=C1[n+]1ccccc1`, the “lipid storage change, negative = inhibition” value was -4.48% (inactive) and the cell number change was 19.4%.
On the same counts, the results for `C#CCOC(=O)C[N+](C)(C)CC=C` are -14.8% (inactive) and 12.5%.
As to `CC(C)(C)c1ccc(C(=O)NC2CCN(Cc3ccccc3)CC2)cc1`, the “lipid storage change, negative = inhibition” value was 0.163% (inactive) and the cell number change is 5.06%.
Regarding `COC(=O)c1cccc(NC(=S)N2CCN(c3ccccc3F)CC2)c1`, the “lipid storage change, negative = inhibition” value is 17.2% (inactive) and the cell number change was 12.8%.
On the same counts, the results for `Cc1cc(-c2ccc(C)c(S(=O)(=O)NCCC(C)N3CCCCCC3)c2)on1` (configuration not stated) are -5.57% (inactive) and 3.3%.
On the same counts, the results for `CN(C)S(=O)(=O)c1ccc(C(=O)Oc2coc(CSc3ncccn3)cc2=O)cc1` are -6.42% (inactive) and 6.85%.
